Here are results for ten compounds from ChEMBL document CHEMBL3988442, “University of Dundee, Small-Polar-MMV Screening Library” (2021).

Holding throughout (parameters): scale not given: direction of the effect not stated beside the values
Assay [1] addresses Protein translocase subunit SecA (Escherichia coli (strain K12)) (UniProt P10408). Put plainly: Assay to Identify E. coli SecA ATPase Inhibitors. The format is functional. The note with it: 30 µM.
In assay [2] the target is T1, Ubiquitin-activating enzyme e1, putative (Leishmania donovani (strain BPK282A1)) (UniProt E9BSI1).
T1 sequence (whole entry): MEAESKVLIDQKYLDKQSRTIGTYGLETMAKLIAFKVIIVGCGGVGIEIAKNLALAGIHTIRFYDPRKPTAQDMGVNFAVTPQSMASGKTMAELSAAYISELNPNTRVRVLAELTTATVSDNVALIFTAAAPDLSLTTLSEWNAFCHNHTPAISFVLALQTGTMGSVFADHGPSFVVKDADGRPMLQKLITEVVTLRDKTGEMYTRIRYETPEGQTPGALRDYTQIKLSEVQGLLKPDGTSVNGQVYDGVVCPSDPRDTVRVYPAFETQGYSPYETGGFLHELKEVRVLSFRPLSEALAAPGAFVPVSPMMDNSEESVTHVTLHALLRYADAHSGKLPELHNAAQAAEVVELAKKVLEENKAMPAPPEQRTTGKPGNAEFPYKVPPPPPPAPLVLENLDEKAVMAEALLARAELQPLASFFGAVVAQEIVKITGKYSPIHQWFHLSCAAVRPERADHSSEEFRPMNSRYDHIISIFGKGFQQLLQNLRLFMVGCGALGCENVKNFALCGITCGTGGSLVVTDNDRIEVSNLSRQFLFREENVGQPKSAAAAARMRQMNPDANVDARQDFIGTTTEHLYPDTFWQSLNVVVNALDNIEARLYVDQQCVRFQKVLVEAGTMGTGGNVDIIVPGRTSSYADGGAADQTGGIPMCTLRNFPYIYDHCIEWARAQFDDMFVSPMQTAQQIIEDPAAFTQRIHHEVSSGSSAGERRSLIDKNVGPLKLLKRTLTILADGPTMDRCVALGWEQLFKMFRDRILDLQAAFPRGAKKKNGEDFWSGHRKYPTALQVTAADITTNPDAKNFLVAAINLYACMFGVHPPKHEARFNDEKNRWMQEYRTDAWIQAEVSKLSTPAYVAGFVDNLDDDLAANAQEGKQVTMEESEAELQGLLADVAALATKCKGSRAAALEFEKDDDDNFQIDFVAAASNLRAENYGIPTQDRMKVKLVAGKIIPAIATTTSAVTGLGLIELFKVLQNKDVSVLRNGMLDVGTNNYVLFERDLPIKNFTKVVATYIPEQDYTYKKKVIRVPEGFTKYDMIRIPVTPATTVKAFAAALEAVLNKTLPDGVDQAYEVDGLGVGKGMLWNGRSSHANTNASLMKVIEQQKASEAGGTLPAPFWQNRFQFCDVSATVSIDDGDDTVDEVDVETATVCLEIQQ
Put plainly: Leishmania donovani Ubiquitin Activating Enzyme (LdE1). The assay is classed as functional. The note with it: 30 µM.

In assay [3] the target is AMP-activated protein kinase, AMPK (Homo sapiens) (UniProt P54646+O43741+P54619+Q9UGJ0+Q9Y478+Q13131+Q9UGI9). Put plainly: AMP-dependent Kinase enzyme assay. An in vitro enzyme assay that detects ADP turnover that is directly proportional to AMPK activity. This uses naive AMPK that is activated during the assay with MK-8722. The format is functional. The note with it: 30 µM.

Assay [4] has as its target Sialic acid-binding Ig-like lectin 9 (Homo sapiens) (UniProt Q9Y336). Put plainly: Hs-Siglec9 ALPHAscreen SOP 20170721. The note with it: 10 µM.
Another assay has as its system Trypanosoma cruzi. Put plainly: Trypanosoma cruzi phosphomannomutase and mannose-1-phosphate guanylyltransferase assay. Conditions: 10 µM. The assay is classed as functional.
Assay [5] deals with T2, Arginase-2, mitochondrial (Homo sapiens) (UniProt P78540).
T2 sequence (whole entry): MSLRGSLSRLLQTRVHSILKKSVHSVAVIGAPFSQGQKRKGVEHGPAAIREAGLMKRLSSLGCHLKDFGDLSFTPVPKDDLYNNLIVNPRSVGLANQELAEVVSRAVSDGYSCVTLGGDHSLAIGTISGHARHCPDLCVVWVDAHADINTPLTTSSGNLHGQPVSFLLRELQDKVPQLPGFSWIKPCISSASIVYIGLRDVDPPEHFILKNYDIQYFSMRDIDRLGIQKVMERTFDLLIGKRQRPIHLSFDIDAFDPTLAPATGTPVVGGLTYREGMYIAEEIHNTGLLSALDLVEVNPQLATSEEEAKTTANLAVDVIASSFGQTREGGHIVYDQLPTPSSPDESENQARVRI
Put plainly: in vitro enzyme assay to detect the production of urea directly proportional to the activity of Arginase II. Note: in the data most compounds retested in dose-response had high values. The assay is classed as functional. The note with it: 33.3 µM.

Assay [6] concerns the target T3, Proteasome subunit beta (Trypanosoma cruzi) (UniProt O96673).
T3 sequence (whole entry): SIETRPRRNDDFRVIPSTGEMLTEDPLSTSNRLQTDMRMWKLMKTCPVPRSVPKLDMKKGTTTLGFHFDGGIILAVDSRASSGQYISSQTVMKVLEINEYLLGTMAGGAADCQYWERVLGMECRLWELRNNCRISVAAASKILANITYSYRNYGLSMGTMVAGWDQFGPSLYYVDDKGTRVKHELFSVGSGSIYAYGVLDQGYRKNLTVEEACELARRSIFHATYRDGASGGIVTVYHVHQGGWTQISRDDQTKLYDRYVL
Put plainly: Trypanosoma cruzi proteasome chymotrypsin-like activity (TcProtChymo) assay. Note: in the data most compounds retested in dose-response had high values. The format is functional. The note with it: 9.37 µM.

Another assay is filed under the species Homo sapiens. Put plainly: To identify inhibition of the IFN signalling (Jak-Stat) pathway via expression of an eGFP reporter gene under the control of an IFN-stimulated response element (ISRE) containing MxA promoter. The format is functional. The note with it: 30 µM.
Assay [7] has as its target T4, Tyrosyl-tRNA synthetase, putative (Trypanosoma cruzi (strain CL Brener)) (UniProt Q4DSP6).
T4 sequence (whole entry): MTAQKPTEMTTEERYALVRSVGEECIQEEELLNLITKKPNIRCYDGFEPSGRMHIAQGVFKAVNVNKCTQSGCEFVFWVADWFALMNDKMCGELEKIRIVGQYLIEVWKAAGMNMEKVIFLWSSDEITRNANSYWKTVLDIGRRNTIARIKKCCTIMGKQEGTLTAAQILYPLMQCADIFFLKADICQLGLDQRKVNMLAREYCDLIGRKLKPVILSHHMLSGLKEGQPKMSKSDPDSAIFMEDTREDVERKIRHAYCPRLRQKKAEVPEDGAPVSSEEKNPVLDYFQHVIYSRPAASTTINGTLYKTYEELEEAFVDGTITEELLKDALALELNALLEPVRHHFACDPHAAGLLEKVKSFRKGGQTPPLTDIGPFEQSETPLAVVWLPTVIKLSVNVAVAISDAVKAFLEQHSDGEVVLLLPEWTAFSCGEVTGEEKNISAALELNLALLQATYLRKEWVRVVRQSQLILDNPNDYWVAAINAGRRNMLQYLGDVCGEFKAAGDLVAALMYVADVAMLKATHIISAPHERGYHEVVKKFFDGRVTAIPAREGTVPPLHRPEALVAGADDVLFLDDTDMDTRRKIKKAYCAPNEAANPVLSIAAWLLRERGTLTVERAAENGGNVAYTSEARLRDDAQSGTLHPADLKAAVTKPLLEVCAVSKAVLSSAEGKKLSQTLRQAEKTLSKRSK
Put plainly: Trypanosoma cruzi tyrosyl tRNA synthetase (TcYRS) _High Tyrosine SOP. Note: in the data most compounds retested in dose-response had high values. The assay is classed as functional. The note with it: 30 µM.

The target in assay [8] is T4, Tyrosyl-tRNA synthetase, putative (Trypanosoma cruzi (strain CL Brener)). Put plainly: Trypanosoma cruzi tyrosyl tRNA synthetase (TcYRS) SOP. The assay is classed as functional. Conditions: 30 µM.
The target in assay [9] is Chromo domain-containing protein 1 (Saccharomyces cerevisiae (strain ATCC 204508 / S288c) (Baker's yeast)) (UniProt P32657). Put plainly: ScCHD-1 Enzyme Inhibition Assay. Note: in the data most compounds retested in dose-response had high values. The assay is classed as functional. Conditions: 30 µM.
Chain of Chromo domain-containing protein 1 (Saccharomyces cerevisiae (strain ATCC 204508 / S288c) (Baker's yeast)) (P32657 whole entry, the tested form may be a part): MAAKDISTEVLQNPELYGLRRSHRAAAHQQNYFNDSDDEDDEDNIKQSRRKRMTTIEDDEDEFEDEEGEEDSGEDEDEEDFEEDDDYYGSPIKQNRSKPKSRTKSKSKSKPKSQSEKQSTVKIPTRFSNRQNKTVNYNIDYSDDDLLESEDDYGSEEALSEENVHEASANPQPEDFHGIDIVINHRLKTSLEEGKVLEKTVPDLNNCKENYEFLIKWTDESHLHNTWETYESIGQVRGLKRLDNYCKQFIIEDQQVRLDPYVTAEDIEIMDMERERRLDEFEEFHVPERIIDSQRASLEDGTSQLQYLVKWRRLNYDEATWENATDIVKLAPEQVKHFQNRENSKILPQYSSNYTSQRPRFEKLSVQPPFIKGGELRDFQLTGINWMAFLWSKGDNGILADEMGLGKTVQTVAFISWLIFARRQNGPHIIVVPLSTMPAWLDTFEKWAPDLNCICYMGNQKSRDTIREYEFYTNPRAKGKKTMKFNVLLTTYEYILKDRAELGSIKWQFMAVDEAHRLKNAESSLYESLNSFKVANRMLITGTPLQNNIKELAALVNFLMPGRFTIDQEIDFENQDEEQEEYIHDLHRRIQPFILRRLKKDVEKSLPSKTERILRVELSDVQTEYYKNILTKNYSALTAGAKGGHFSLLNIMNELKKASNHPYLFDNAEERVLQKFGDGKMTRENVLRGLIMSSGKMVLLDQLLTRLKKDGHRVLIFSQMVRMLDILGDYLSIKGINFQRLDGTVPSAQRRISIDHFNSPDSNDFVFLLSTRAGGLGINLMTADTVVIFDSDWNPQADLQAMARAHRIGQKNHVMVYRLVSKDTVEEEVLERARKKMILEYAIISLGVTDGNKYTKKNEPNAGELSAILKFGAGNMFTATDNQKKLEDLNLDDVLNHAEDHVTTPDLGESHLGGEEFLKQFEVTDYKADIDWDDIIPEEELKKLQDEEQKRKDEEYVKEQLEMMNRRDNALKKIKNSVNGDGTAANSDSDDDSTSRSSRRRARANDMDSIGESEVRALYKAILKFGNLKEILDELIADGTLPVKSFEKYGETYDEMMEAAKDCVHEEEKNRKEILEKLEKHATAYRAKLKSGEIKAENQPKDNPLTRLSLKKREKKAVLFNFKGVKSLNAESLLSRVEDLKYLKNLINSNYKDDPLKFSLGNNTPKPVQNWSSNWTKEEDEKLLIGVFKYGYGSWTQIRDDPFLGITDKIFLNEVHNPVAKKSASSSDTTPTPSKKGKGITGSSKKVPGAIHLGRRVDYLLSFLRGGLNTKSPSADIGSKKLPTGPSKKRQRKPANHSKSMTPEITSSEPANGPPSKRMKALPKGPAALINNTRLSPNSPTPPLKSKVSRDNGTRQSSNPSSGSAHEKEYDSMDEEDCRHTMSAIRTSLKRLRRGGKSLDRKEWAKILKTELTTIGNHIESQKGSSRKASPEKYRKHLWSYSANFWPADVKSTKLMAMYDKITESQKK

For some assays here: Potency and affinity values are given separately.

Chain of Sialic acid-binding Ig-like lectin 9 (Homo sapiens) (Q9Y336 whole entry): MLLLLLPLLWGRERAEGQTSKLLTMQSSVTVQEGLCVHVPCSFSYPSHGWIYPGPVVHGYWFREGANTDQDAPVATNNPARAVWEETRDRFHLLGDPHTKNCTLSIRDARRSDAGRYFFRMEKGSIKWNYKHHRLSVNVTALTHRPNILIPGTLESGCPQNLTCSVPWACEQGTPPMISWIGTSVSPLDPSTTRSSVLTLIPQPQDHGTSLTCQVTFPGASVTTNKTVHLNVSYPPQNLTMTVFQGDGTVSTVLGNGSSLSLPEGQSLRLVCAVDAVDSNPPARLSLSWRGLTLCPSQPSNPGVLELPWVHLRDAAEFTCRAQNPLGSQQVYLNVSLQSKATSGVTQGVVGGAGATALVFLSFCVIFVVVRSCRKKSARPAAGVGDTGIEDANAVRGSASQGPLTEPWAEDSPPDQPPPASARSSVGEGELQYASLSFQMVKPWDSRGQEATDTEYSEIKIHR
Chain of Protein translocase subunit SecA (Escherichia coli (strain K12)) (P10408 whole entry): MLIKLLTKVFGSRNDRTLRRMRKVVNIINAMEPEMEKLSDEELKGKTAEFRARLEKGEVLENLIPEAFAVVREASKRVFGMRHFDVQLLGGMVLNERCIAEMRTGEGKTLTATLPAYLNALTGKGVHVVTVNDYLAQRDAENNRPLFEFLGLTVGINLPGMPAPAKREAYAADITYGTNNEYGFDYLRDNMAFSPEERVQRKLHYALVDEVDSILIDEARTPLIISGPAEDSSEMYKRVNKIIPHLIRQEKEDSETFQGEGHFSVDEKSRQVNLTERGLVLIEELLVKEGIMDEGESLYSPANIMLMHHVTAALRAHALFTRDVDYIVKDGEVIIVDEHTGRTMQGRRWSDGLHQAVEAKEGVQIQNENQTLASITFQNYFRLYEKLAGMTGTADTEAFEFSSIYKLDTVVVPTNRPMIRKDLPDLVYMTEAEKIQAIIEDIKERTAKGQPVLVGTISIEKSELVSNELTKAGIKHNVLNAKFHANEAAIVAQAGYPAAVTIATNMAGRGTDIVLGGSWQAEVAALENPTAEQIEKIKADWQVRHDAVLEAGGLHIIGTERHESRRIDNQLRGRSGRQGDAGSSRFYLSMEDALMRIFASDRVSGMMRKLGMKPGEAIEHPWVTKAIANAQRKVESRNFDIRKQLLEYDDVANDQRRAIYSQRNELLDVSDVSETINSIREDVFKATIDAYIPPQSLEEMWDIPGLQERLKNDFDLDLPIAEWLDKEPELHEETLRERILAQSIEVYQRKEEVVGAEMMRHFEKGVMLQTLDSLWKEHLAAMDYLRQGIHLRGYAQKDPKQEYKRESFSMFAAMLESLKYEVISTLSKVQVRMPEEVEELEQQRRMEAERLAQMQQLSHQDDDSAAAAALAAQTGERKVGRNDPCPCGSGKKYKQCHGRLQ

`CC(C)C1CN(C(=O)c2nccnc2N)CCS1` (stereo not given): the Percent Effect in [1] is -2.86%; in assay [2], 10.4%; in assay [3], -7.56%; in assay [4] it was 11%; with Trypanosoma cruzi, 3.83%; in assay [5] it was -92.4%. The Percent Effect in assay [6] was 6.32%; in the assay filed under Homo sapiens, 14.5%; in assay [7], 3.23%; in [8], 8.64%; in [9], -9.31%.
Consider `O=C(Cc1ccc(-n2cccn2)cc1)N1CCCC(n2cccn2)C1` (stereo not given), for which the Percent Effect in assay [1] is -9.35%; in [2], 10.4%; in assay [3] it was -6.09%; in assay [4] it was -18.3%; with Trypanosoma cruzi, 11.5%; in assay [5], -1.9%. The Percent Effect in assay [6] is 13.8%; in the assay listed under Homo sapiens it was -3.32%; in [7], 6.67%; in assay [8] it was 11.8%; in assay [9] it was -20%.
`CSc1sc(NC(=O)Cc2c(C)nc(C)[nH]c2=O)nc1C`: the Percent Effect in [1] was -6.26%; in assay [2], 7.89%; in assay [3], -7.94%; in assay [4] it was 7.61%; in the assay on Trypanosoma cruzi, 5.83%; in [5], -2.68%. In addition, the Percent Effect in assay [6] was 6.18%; in the assay listed under Homo sapiens, 7.45%; in assay [7] it was 7.35%; in [8] it was 12.2%; in assay [9], -12.2%.
Consider `c1ccc(C[C@H]2CN(Cc3nccs3)CC[C@H]2OCC2CC2)cc1`, for which the Percent Effect in assay [1] is -4.65%; in [2], 2.67%; in assay [3], 3.57%; in [4] it was 3.38%; in the assay with Trypanosoma cruzi it was -0.591%; in assay [5], -2.56%. In addition, the Percent Effect in assay [6] is 4.32%; in the assay filed under Homo sapiens it was 21.5%; in [7] it was 3.19%; in assay [8], 11.5%; in assay [9], -3.05%.
As for `CC(=O)NCC(=O)N1CCn2cc(CN3CCN(C)CC3)nc2C1`, the Percent Effect in [1] is -4.28%; in [2], 10.4%; in [3], -0.0716%; in assay [4], 14.9%; in the assay on Trypanosoma cruzi it was 7.57%; in [5], -1.38%. The Percent Effect in assay [6] is 6.16%; in the assay listed under Homo sapiens, 9.49%; in assay [7], 8.6%; in assay [8], 16.1%; in assay [9] it was -0.16%.
As to `COC(=O)CCC(=O)N1CCC2(CN(Cc3cccc(F)c3)C2)C1`, the Percent Effect in assay [1] was -1.57%; in [2], 0%; in [3] it was 35.4%; in [4], 0.909%; in the assay on Trypanosoma cruzi, 1.54%; in assay [5] it was -52.5%. The Percent Effect in [6] was 1.71%; in the assay listed under Homo sapiens, -9.09%; in assay [7], -2.08%; in assay [8] it was -2.5%; in assay [9], -1.45%.
In the case of `COc1cccc(NC(=O)N(CCO)Cc2ccsc2)c1`, the Percent Effect in assay [1] was -3.38%; in assay [2] it was -6.94%; in assay [3] it was 1.15%; in assay [4], -5.41%; in the assay on Trypanosoma cruzi, -4.96%; in assay [5] it was -4.42%. The Percent Effect in [6] is 12.3%; in the assay listed under Homo sapiens, 11.8%; in assay [7], 3.16%; in [8], 5.13%; in assay [9], -4.52%.
With `CC(C)COC(C)C(=O)NCc1cc(F)cc(F)c1` (stereo not given), the Percent Effect in assay [1] is -1.7%; in assay [2], 2.6%; in assay [3], 8.53%; in assay [4], 10.1%; with Trypanosoma cruzi, 1.47%; in [5], 2.32%. In addition, the Percent Effect in assay [6] is -0.728%; in the assay filed under Homo sapiens it was 21.9%; in assay [7], 2.86%; in [8] it was 2.35%; in assay [9], -5.87%.
Turning to `CC(C)Oc1ncnc2c1CCN(Cc1cccs1)CC2`, the Percent Effect in assay [1] was 3.01%; in assay [2], 0%; in [3], 24.6%; in assay [4], 8.66%; in the assay on Trypanosoma cruzi, -0.193%; in [5] it was -43.9%. In addition, the Percent Effect in assay [6] is 3.76%; in the assay listed under Homo sapiens it was 8.59%; in [7], 6.25%; in [8], 10%; in assay [9] it was -1.96%.
`COC(=O)c1cccn1C1CCN(C(=O)c2cn[nH]c2C)CC1`: the Percent Effect in [1] was -3.48%; in assay [2] it was 10.4%; in assay [3], 0.41%; in assay [4] it was 9.63%; in the assay on Trypanosoma cruzi it was 4.31%; in assay [5] it was 0.356%. Also, the Percent Effect in assay [6] was 8.11%; in the assay listed under Homo sapiens, 21%; in [7], 6.8%; in [8], 19.5%; in assay [9], -9.12%.
